Drawing on ChEMBL document CHEMBL3988442, “University of Dundee, Small-Polar-MMV Screening Library” (2021), this text covers Percent Effect for 11 compounds.

Holding throughout (design): scale not given: direction of the effect not stated beside the values
Test [1] addresses Protein translocase subunit SecA (Escherichia coli (strain K12)) (UniProt P10408). The test is described as follows: Assay to Identify E. coli SecA ATPase Inhibitors. It is filed as functional. Particulars: 30 µM.
Test [2] concerns the target T1, Ubiquitin-activating enzyme e1, putative (Leishmania donovani (strain BPK282A1)) (UniProt E9BSI1).
T1 sequence (whole entry): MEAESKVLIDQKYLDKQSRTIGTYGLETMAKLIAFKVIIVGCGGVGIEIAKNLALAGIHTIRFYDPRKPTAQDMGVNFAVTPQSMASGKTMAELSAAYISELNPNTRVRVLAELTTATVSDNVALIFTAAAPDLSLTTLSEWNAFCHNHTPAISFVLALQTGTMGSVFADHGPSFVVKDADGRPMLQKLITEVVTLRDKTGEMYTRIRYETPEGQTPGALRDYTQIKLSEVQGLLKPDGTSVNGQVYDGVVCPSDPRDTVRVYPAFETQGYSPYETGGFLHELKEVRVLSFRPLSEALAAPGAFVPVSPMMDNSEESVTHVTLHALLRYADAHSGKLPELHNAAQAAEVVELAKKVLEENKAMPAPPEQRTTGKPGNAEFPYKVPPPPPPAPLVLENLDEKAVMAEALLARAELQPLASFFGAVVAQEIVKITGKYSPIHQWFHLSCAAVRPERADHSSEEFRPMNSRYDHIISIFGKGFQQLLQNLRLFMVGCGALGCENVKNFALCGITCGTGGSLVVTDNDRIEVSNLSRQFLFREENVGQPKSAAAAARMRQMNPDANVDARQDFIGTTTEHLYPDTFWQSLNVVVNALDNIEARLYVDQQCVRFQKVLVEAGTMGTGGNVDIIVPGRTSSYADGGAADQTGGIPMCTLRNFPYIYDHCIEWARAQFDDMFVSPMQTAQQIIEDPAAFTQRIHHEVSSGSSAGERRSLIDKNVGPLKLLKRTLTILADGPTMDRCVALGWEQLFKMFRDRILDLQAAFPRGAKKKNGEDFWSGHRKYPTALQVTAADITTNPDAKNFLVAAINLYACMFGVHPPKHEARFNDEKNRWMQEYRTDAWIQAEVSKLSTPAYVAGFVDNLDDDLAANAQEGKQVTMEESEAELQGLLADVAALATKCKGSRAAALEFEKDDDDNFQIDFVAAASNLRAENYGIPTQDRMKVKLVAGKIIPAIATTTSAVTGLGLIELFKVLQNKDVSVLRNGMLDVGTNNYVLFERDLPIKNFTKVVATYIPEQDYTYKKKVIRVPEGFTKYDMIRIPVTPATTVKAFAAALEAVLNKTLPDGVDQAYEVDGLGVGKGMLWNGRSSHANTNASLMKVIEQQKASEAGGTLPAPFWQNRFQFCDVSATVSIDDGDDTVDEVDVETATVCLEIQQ
Description: Leishmania donovani Ubiquitin Activating Enzyme (LdE1). It is filed as functional. Particulars: 30 µM.

In test [3] the target is AMP-activated protein kinase, AMPK (Homo sapiens) (UniProt P54646+O43741+P54619+Q9UGJ0+Q9Y478+Q13131+Q9UGI9). The test is described as follows: AMP-dependent Kinase enzyme assay. An in vitro enzyme assay that detects ADP turnover that is directly proportional to AMPK activity. This uses naive AMPK that is activated during the assay with MK-8722. Particulars: 30 µM. It is filed as functional.

The target in test [4] is Sialic acid-binding Ig-like lectin 9 (Homo sapiens) (UniProt Q9Y336). Description: Hs-Siglec9 ALPHAscreen SOP 20170721. Particulars: 10 µM.
The next test has as its system Trypanosoma cruzi. Description: Trypanosoma cruzi phosphomannomutase and mannose-1-phosphate guanylyltransferase assay. It is filed as functional. Particulars: 10 µM.
Test [5] deals with T2, Arginase-2, mitochondrial (Homo sapiens) (UniProt P78540).
T2 sequence (whole entry): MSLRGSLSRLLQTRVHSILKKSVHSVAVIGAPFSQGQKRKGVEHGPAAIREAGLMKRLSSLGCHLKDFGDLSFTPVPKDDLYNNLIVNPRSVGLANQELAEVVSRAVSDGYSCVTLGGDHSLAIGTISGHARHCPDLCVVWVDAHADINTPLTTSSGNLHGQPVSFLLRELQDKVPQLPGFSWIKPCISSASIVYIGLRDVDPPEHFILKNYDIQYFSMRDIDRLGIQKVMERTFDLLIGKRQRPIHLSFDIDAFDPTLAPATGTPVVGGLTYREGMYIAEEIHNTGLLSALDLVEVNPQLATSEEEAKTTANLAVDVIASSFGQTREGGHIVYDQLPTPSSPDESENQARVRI
The test is described as follows: in vitro enzyme assay to detect the production of urea directly proportional to the activity of Arginase II. Further: in the data most compounds retested in dose-response had high values. Particulars: 33.3 µM. The class given is functional.

Test [6] addresses T3, Proteasome subunit beta (Trypanosoma cruzi) (UniProt O96673).
T3 sequence (whole entry): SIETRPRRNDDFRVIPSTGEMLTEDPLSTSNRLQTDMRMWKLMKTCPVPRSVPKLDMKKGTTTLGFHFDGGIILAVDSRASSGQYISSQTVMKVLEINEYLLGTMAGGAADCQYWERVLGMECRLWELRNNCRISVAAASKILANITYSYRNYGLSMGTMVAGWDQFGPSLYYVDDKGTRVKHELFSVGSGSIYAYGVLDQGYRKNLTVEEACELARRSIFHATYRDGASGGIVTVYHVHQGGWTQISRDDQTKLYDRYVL
Description: Trypanosoma cruzi proteasome chymotrypsin-like activity (TcProtChymo) assay. Further: in the data most compounds retested in dose-response had high values. The class given is functional. Particulars: 9.37 µM.

A further test is filed under the species Homo sapiens. The test is described as follows: To identify inhibition of the IFN signalling (Jak-Stat) pathway via expression of an eGFP reporter gene under the control of an IFN-stimulated response element (ISRE) containing MxA promoter. The class given is functional. Particulars: 30 µM. For orientation: A reporter such as luciferase makes a cellular process visible.

Test [7] addresses T4, Tyrosyl-tRNA synthetase, putative (Trypanosoma cruzi (strain CL Brener)) (UniProt Q4DSP6).
T4 sequence (whole entry): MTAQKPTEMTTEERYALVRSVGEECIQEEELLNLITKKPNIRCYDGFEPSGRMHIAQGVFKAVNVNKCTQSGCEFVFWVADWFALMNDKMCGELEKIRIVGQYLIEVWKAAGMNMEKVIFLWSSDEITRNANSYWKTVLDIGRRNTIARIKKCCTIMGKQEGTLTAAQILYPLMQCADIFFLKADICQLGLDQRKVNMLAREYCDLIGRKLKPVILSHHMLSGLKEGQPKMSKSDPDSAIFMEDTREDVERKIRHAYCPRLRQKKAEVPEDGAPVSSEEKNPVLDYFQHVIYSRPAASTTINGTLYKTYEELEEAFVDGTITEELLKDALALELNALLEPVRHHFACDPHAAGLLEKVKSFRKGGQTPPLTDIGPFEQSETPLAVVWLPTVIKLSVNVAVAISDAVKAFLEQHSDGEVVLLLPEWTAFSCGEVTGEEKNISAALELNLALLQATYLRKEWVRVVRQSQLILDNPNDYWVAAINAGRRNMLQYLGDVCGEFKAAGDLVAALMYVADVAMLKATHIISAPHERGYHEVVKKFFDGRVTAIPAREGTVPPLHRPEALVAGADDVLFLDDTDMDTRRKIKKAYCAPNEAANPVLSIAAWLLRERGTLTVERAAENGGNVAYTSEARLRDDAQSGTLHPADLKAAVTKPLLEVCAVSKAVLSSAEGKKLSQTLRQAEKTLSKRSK
The test is described as follows: Trypanosoma cruzi tyrosyl tRNA synthetase (TcYRS) _High Tyrosine SOP. Further: in the data most compounds retested in dose-response had high values. The class given is functional. Particulars: 30 µM.

Test [8] deals with T4, Tyrosyl-tRNA synthetase, putative (Trypanosoma cruzi (strain CL Brener)). The test is described as follows: Trypanosoma cruzi tyrosyl tRNA synthetase (TcYRS) SOP. The class given is functional. Particulars: 30 µM.
The target in test [9] is Chromo domain-containing protein 1 (Saccharomyces cerevisiae (strain ATCC 204508 / S288c) (Baker's yeast)) (UniProt P32657). Description: ScCHD-1 Enzyme Inhibition Assay. Further: in the data most compounds retested in dose-response had high values. It is filed as functional. Particulars: 30 µM.

Structures are written as SMILES. For some of these results: Measured potencies and affinities stand elsewhere.

Protein translocase subunit SecA (Escherichia coli (strain K12)), sequence (P10408 whole entry): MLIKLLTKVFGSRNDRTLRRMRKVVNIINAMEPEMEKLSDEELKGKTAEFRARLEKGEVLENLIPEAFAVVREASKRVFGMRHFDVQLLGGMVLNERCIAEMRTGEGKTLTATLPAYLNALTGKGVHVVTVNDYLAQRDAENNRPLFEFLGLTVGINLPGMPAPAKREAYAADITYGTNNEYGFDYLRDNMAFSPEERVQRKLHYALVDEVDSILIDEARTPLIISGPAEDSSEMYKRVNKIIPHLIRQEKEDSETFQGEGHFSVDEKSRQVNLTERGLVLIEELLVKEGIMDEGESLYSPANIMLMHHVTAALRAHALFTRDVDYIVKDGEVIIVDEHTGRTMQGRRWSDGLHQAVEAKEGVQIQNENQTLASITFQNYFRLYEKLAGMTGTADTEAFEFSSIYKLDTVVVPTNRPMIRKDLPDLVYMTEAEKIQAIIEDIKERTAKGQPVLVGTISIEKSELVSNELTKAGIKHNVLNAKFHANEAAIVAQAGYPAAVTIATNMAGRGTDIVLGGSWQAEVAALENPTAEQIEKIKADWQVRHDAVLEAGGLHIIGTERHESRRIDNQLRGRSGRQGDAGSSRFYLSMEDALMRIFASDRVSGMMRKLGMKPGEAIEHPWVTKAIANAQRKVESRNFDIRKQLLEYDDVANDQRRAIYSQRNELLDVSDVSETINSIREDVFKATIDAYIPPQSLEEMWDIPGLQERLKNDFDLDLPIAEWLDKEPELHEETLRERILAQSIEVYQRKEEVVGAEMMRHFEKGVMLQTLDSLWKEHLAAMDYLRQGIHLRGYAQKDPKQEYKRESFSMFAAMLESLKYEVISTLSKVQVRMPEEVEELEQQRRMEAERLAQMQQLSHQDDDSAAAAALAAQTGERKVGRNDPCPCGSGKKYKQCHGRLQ
Sialic acid-binding Ig-like lectin 9 (Homo sapiens), sequence (Q9Y336 whole entry): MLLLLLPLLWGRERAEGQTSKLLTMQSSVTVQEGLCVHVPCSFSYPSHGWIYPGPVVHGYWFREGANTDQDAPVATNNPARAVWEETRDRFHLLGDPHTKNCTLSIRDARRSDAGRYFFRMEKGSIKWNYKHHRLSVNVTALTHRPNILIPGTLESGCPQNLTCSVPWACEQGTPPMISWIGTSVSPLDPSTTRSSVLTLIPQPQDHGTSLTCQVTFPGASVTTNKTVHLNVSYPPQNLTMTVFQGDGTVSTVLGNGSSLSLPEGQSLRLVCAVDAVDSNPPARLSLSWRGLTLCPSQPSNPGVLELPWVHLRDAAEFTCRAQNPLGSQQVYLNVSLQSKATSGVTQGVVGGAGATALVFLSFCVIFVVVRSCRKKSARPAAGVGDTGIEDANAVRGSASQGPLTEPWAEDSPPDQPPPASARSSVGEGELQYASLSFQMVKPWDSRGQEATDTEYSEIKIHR
Chromo domain-containing protein 1 (Saccharomyces cerevisiae (strain ATCC 204508 / S288c) (Baker's yeast)), sequence (P32657 whole entry, the tested form may be a part): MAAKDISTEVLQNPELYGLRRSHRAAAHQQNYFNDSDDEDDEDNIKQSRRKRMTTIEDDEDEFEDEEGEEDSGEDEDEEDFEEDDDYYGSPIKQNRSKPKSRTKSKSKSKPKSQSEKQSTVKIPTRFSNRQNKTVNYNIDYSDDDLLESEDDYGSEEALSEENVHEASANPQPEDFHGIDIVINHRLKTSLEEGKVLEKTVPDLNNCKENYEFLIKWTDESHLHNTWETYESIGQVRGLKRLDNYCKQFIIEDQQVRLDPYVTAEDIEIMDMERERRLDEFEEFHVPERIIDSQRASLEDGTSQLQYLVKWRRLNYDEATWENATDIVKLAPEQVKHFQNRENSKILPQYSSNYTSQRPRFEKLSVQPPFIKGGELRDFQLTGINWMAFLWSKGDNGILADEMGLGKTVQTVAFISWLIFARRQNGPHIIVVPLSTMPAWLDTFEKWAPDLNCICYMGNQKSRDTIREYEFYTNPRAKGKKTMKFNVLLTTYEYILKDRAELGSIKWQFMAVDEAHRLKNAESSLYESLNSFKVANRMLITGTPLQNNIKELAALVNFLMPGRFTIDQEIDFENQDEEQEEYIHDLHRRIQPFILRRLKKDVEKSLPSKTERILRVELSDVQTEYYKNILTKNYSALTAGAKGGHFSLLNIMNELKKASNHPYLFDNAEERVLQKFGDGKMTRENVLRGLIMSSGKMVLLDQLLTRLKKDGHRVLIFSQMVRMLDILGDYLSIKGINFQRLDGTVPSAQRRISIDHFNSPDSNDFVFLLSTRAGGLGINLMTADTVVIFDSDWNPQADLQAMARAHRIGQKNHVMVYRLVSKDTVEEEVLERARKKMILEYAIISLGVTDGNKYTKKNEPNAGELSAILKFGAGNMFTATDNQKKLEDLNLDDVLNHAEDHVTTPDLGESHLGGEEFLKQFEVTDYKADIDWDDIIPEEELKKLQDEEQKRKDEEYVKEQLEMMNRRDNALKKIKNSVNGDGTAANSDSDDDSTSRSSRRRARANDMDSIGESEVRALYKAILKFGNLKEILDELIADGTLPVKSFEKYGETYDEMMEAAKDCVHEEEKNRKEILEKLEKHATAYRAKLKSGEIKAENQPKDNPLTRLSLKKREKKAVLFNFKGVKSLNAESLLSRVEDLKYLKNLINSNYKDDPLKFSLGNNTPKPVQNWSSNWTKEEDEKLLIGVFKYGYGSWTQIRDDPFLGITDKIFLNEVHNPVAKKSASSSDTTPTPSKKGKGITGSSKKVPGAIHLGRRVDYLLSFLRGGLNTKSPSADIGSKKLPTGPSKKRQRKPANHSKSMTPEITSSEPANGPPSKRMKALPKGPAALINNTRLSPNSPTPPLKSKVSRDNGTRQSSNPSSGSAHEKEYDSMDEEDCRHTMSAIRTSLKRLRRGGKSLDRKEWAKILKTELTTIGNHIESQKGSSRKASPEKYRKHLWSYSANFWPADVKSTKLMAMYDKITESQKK

Consider `Cc1nc(C)n(C2CCCN(C(=O)c3cc4ccccc4n3C)C2)n1` (stereo unspecified), for which the Percent Effect is -3.87% in [1]; 7.79% in test [2]; -8.41% in [3]; 1.64% in test [4]; 5.78% in the test with Trypanosoma cruzi; 0.632% in [5]. The Percent Effect in test [6] is 6.71%; in the test listed under Homo sapiens it was 17.1%; in test [7], 7.62%; in [8], 9.41%; in test [9], -16.3%.
Consider `CC(C)(C)c1n[nH]cc1CN1CCc2nc3ccsc3c(=O)n2CC1`, for which the Percent Effect in test [1] is -2.34%; in test [2] it was 25.7%; in [3] it was 7.24%; in test [4], -3.97%; with Trypanosoma cruzi, 2.96%; in test [5] it was -7.19%. The Percent Effect is 18.7% in test [6]; 43.3% in the test filed under Homo sapiens; -1.07% in [7]; 3.9% in test [8]; -5.96% in [9].
`CC(=O)Nc1nc(C2CCN(C(=O)c3cccnc3)CC2)cs1`: the Percent Effect in test [1] was -6.73%; in test [2], 21.3%; in test [3], 0.538%; in test [4], 3.28%; with Trypanosoma cruzi, 2.36%; in [5], -2.56%. Also, the Percent Effect was 12.1% in [6]; 5.76% in the test listed under Homo sapiens; 5.32% in test [7]; 19.2% in test [8]; -2.51% in [9].
As for `Fc1cccc(-c2nc(CN3CCOC(Cn4cccn4)C3)co2)c1` (stereo unspecified), the Percent Effect in test [1] was -5.98%; in test [2], 2.7%; in test [3], -6.81%; in test [4], 3.19%; in the test on Trypanosoma cruzi, -2.36%; in test [5] it was 4.81%. Moreover, the Percent Effect is 4.68% in test [6]; -1.08% in the test filed under Homo sapiens; 7.39% in [7]; 6.17% in test [8]; -3.05% in test [9].
In the case of `COc1ccc(CCN2CCCC(CN(C)Cc3ccc(C)o3)C2)cc1` (stereo unspecified), the Percent Effect in [1] is -1.16%; in [2] it was 0%; in [3] it was -4.07%; in test [4] it was 31.8%; in the test with Trypanosoma cruzi, 5.18%; in [5], 4.71%. Moreover, the Percent Effect worked out at 0.772% in [6]; 11.1% in the test filed under Homo sapiens; 5.38% in test [7]; 11.1% in [8]; 0.528% in test [9].
Take `CC(Oc1ccccc1C(F)(F)F)C(=O)NCCC(=O)N(C)C` (stereo unspecified): the Percent Effect was -4.14% in test [1]; 8.11% in test [2]; -2.52% in test [3]; 6.01% in test [4]; 2.93% with Trypanosoma cruzi; 26.2% in test [5]. Further, the Percent Effect in test [6] is 3.47%; in the test listed under Homo sapiens, -11.3%; in test [7], 4.95%; in test [8] it was 13.4%; in test [9], -4%.
On to `CC(C)CN1CCN(C(=O)Nc2cc(C(F)(F)F)c[nH]c2=O)CC1`, for which the Percent Effect in test [1] was -3.29%; in test [2] it was 2.6%; in [3], 6.98%; in [4], 4.09%; in the test with Trypanosoma cruzi, -2.06%; in test [5], 2.13%. Besides, the Percent Effect in test [6] is 3.55%; in the test listed under Homo sapiens, 20.1%; in test [7], 5.83%; in test [8], 12.2%; in test [9], -7.11%.
For the compound `CC(NC(=O)NCC1(c2ccc(F)cc2)CCC1)c1nncn1C` (stereo unspecified), the Percent Effect in test [1] was -5.85%; in test [2] it was 15.8%; in test [3], 2.85%; in test [4], 8.69%; in the test on Trypanosoma cruzi, -3.83%; in test [5], 0%. The Percent Effect amounted to 2.62% in test [6]; 7.23% in the test filed under Homo sapiens; 6.4% in test [7]; 23.5% in [8]; 2.89% in test [9].
For the compound `Cc1ccc(CNC(c2ccccc2)c2nccn2C)cc1C` (stereo unspecified), the Percent Effect in test [1] was -0.655%; in [2], 18.9%; in [3] it was -5.59%; in [4], 9.13%; in the test with Trypanosoma cruzi, 2.32%; in test [5], -0.554%. Further, the Percent Effect in [6] was 8.08%; in the test listed under Homo sapiens, 30.7%; in [7], 10.9%; in test [8] it was 25.6%; in test [9] it was -5.06%.
`COc1ccc(F)cc1C(C(=O)O)N1CCSCC1` (stereo unspecified): the Percent Effect in [1] was -2.63%; in [2], 8.11%; in test [3], -2.63%; in [4] it was 20.8%; in the test on Trypanosoma cruzi it was 1.66%; in test [5], 18.6%. The Percent Effect is 6.95% in test [6]; -10% in the test listed under Homo sapiens; 8.6% in test [7]; 18.5% in test [8]; -1.27% in [9].
`Cc1cnccc1N1CCCN(C(=O)CCCc2cn[nH]c2)CC1`: the Percent Effect in test [1] was -2.89%; in test [2], 11%; in [3] it was -5.34%; in test [4], 18.3%; in the test on Trypanosoma cruzi, 3.92%; in test [5], -1.36%. For the same compound, the Percent Effect was -1.06% in test [6]; 4.4% in the test filed under Homo sapiens; 1.07% in [7]; 7.5% in test [8]; -3.49% in test [9].
